Experimental data from ChEMBL document CHEMBL2218924, “A broad activity screen in support of a chemogenomic map for kinase signalling research and drug discovery” (Biochem J, 2013).

Columns and labels:
[1] = molecular target: Ephrin type-A receptor 5 (Homo sapiens) (UniProt P54756); conditions: at 1 µM
[2] = molecular target: Ephrin type-A receptor 5 (Homo sapiens) (UniProt P54756); conditions: at 10 µM
[3] = molecular target: Ephrin type-A receptor 7 (Homo sapiens) (UniProt Q15375); conditions: at 1 µM
Sequence of Ephrin type-A receptor 7 (Homo sapiens) (Q15375 28-998 limits assumed): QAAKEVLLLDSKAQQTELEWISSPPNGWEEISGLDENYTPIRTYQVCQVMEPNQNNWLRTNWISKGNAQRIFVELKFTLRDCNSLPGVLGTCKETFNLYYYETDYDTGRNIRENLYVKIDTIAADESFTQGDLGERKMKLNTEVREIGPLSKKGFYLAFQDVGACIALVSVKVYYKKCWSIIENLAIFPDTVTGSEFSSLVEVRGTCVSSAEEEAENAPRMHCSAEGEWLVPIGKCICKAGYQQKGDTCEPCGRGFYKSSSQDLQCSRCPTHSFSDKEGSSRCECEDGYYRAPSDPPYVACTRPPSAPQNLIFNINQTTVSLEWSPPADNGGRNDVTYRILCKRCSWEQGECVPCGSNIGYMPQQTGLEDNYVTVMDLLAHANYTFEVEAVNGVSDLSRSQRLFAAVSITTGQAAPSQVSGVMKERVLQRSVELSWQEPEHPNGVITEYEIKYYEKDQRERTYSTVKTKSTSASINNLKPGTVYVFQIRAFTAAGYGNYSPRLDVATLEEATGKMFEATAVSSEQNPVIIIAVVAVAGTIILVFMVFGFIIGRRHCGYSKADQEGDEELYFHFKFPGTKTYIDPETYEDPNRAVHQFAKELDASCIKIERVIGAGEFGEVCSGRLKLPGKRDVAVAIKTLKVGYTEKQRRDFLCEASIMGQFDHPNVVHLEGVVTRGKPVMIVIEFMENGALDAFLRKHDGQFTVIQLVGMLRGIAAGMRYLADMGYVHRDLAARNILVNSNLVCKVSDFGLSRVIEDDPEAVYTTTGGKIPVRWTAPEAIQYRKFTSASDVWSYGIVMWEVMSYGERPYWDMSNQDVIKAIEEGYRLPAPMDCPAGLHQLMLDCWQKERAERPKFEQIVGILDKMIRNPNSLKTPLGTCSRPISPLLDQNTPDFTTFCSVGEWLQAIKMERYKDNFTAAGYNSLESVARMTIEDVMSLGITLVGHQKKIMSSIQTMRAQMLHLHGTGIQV

[4] = molecular target: T1, Ephrin type-B receptor 1 (Homo sapiens) (UniProt P54762); conditions: at 1 µM
T1 sequence (whole entry): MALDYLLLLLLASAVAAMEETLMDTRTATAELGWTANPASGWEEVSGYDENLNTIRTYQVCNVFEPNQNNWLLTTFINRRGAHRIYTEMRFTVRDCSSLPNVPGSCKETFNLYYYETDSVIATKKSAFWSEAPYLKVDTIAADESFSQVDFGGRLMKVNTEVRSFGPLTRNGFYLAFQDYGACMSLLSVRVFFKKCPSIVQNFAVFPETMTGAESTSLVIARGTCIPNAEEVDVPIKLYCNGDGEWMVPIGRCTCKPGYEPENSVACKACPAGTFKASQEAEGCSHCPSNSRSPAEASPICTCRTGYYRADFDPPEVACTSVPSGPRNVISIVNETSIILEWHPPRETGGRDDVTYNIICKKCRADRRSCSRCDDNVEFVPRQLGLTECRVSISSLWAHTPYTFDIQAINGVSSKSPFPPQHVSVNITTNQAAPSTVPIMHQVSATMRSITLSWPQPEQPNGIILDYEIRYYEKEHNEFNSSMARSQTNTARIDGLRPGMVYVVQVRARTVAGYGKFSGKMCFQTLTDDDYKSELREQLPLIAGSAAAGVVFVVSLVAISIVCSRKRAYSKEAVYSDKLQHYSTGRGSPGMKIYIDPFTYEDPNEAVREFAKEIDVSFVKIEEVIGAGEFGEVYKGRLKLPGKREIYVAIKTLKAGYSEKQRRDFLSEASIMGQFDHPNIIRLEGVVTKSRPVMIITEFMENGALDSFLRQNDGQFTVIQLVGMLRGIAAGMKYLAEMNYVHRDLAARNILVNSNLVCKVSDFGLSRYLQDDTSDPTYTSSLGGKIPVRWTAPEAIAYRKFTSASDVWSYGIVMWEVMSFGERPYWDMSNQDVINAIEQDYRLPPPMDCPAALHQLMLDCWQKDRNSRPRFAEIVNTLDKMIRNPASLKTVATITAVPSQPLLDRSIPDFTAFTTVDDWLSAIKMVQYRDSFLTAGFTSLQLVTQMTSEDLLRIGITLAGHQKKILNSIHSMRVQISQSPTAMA

[5] = molecular target: T2, Ephrin type-B receptor 2 (Homo sapiens) (UniProt P29323); conditions: at 1 µM
T2 sequence (whole entry): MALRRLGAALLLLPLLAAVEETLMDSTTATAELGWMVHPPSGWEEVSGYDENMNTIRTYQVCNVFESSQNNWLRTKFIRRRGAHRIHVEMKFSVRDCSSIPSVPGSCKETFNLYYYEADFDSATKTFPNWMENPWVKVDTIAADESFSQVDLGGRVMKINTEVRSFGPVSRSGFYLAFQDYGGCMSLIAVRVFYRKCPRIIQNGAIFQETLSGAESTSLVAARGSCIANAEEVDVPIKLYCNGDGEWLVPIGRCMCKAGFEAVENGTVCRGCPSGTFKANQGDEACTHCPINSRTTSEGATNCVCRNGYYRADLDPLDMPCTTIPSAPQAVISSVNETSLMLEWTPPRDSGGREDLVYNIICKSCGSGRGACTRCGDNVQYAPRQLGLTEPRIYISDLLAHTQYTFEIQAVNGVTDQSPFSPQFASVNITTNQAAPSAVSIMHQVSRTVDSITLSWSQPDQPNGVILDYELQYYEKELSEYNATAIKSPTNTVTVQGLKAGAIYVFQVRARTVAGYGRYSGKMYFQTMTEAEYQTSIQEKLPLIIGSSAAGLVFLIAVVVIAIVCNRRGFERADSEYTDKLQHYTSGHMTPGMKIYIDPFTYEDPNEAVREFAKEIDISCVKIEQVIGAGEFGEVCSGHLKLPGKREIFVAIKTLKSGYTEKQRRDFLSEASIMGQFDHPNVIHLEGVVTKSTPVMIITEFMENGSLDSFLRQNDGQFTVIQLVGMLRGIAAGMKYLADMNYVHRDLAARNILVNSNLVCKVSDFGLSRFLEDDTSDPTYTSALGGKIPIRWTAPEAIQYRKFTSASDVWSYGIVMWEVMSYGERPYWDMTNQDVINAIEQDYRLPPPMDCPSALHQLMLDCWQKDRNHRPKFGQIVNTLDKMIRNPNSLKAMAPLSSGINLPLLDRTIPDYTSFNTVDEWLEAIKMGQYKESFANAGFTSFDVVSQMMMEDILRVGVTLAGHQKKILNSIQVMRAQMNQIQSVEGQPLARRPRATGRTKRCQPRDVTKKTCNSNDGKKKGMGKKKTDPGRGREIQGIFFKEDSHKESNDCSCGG

[6] = molecular target: Receptor tyrosine-protein kinase erbB-4 (Homo sapiens) (UniProt Q15303); conditions: at 10 µM
Sequence of Receptor tyrosine-protein kinase erbB-4 (Homo sapiens) (Q15303 whole entry): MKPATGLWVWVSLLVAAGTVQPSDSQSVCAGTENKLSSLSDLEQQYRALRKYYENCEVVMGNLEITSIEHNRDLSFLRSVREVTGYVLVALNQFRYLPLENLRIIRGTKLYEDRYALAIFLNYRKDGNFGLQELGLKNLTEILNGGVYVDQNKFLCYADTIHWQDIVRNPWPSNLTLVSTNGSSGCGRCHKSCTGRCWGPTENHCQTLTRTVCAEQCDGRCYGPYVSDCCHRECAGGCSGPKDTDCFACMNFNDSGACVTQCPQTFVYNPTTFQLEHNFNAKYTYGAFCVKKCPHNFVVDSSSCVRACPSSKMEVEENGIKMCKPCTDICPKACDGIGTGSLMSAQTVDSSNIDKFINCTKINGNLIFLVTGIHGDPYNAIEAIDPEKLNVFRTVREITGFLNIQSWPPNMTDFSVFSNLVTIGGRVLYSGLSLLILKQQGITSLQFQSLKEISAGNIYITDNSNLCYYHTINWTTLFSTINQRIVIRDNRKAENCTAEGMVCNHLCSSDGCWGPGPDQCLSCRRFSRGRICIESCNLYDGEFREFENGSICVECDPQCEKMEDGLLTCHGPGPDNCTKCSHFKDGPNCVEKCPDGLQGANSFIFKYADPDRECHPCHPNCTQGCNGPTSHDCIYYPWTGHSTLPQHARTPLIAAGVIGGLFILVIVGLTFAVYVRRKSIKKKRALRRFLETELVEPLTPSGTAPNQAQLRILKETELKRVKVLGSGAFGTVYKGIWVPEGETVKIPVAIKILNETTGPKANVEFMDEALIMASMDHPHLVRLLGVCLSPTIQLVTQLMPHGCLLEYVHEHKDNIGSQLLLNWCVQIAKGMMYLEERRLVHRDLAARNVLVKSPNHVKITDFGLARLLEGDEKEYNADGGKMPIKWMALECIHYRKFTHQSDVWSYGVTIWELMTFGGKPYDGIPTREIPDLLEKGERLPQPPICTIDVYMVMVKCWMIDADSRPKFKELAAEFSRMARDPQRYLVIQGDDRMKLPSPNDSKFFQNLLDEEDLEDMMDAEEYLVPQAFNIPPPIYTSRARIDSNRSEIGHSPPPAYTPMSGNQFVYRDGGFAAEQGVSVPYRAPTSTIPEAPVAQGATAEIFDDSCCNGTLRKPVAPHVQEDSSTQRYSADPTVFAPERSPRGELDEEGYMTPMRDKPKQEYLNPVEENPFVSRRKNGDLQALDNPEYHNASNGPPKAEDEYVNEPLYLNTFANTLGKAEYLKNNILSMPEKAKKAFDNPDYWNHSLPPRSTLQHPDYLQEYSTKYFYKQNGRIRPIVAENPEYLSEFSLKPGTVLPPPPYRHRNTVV

[7] = molecular target: T3, Ephrin type-A receptor 3 (Homo sapiens) (UniProt P29320); conditions: at 10 µM
T3 sequence (whole entry): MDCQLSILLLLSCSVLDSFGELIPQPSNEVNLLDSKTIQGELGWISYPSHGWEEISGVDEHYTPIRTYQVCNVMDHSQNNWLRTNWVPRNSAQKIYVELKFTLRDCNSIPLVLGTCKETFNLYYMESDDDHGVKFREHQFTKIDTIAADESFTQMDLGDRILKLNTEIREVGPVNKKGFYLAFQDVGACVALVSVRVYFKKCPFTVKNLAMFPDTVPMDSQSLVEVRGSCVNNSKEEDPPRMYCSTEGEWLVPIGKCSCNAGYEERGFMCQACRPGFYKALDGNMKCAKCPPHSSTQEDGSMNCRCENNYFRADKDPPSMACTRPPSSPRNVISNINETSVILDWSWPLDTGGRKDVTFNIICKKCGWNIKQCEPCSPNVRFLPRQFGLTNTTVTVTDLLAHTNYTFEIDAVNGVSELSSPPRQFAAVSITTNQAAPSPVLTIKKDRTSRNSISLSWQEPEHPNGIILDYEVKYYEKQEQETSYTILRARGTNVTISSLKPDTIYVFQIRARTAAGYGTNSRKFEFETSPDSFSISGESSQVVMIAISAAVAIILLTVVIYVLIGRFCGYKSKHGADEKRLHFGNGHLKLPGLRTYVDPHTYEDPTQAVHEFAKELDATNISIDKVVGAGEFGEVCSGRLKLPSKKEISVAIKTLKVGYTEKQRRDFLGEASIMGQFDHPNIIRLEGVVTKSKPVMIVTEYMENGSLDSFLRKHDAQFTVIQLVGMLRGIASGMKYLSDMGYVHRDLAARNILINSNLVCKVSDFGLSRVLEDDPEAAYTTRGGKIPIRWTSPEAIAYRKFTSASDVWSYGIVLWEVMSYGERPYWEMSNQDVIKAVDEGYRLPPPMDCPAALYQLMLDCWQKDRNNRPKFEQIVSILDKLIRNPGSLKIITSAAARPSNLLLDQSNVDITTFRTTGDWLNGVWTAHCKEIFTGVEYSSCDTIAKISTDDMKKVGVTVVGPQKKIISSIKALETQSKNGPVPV

[8] = molecular target: Ephrin type-A receptor 7 (Homo sapiens) (UniProt Q15375); conditions: at 10 µM
[9] = molecular target: Focal adhesion kinase 1 (Homo sapiens) (UniProt Q05397); conditions: at 1 µM
Sequence of Focal adhesion kinase 1 (Homo sapiens) (Q05397 2-1052 limits assumed): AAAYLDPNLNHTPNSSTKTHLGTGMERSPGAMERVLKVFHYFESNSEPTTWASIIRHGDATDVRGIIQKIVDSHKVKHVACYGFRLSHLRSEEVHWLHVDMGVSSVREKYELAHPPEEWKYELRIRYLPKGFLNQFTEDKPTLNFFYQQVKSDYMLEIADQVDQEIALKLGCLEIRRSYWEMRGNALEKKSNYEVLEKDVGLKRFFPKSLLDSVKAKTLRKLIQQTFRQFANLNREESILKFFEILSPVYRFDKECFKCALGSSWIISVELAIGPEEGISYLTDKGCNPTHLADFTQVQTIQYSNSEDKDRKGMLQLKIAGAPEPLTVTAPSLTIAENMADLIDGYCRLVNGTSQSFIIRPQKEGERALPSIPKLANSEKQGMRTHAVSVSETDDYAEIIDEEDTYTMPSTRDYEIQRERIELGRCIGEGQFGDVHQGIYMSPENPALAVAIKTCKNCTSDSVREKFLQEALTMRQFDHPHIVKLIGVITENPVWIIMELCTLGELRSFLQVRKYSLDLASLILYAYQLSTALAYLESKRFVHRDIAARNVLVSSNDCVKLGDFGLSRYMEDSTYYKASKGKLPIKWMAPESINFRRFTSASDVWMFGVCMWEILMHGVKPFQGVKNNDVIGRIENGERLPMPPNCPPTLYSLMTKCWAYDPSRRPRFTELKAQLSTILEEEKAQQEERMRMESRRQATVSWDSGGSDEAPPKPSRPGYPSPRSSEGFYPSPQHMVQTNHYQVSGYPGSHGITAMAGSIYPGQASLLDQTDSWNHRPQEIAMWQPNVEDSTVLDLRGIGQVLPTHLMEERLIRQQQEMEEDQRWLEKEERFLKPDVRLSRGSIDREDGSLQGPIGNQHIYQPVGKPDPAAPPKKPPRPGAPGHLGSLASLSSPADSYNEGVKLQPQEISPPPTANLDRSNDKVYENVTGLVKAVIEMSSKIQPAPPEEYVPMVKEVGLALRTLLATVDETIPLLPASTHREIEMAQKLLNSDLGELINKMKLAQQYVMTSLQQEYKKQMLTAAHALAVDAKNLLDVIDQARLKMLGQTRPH

Sequence of Ephrin type-A receptor 5 (Homo sapiens) (P54756 whole entry): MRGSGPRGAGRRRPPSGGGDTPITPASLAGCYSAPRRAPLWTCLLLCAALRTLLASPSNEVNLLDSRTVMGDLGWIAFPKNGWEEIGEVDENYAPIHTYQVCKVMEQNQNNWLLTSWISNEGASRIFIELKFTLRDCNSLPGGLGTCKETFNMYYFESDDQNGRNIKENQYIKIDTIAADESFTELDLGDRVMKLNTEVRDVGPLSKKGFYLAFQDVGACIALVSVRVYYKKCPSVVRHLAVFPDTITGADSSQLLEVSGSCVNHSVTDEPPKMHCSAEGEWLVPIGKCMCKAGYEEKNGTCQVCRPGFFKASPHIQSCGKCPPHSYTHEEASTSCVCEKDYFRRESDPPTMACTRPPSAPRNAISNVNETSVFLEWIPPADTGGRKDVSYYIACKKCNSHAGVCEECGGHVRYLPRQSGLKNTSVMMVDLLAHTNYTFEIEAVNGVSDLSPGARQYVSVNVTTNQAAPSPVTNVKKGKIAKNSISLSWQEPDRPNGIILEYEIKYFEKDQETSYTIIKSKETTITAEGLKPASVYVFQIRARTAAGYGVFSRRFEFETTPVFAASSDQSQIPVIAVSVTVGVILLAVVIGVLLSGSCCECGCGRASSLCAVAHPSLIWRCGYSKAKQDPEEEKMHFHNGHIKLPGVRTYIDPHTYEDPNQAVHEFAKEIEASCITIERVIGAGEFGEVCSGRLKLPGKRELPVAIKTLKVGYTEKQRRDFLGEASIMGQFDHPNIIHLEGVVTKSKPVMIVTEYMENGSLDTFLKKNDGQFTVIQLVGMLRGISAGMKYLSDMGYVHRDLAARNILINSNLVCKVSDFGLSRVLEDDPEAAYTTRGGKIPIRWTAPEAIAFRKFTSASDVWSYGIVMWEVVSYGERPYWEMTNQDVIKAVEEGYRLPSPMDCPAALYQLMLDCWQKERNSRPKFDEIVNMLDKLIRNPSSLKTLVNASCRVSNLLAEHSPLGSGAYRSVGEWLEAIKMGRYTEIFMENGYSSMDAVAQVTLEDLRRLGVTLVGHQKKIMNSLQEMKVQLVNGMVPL

Q: What does the source list for `O=c1c(-c2ccc(F)cc2)c(-c2ccncc2)[nH]n1-c1ccc(Cl)cc1`?
A: residual activity [1]: 119%; residual activity [2]: 82%; residual activity [3]: 100%; residual activity [4]: 128%; residual activity [5]: 121%; residual activity [6]: 34%

Q: For `Cc1cc(C)c(/C=C2\C(=O)Nc3ccccc32)[nH]1`, which residual activity [7] is on record?
A: Its residual activity is 80%.

Q: And the residual activity [8]?
A: The residual activity was 52%.

Q: What about the residual activity [9] of the same compound?
A: The residual activity was 52%.
